# The sample as a whole holds a higher share of hits than the screen did.
# Shiga toxin inh: A qHTS for Small Molecule Inhibitors of Shiga Toxin; Vero cells, Shiga toxin protein synthesis inhibition reporter; inhibition, % at 38.7 µM; actives 9.2% (n = 290,000); AID 2315, 2010; in the data active means inhibition mostly above about 28%, no sharp cut-off; inactive means mostly below about 43%; further: 0% is about no effect
# Cycloheximide cs: Cycloheximide Counterscreen for Small Molecule Inhibitors of Shiga Toxin; max response, %; cell reporter, cycloheximide protein synthesis inhibition counterscreen; actives 12% (n = 300,000); in the data active means max response mostly above about 13%, no sharp cut-off; inactive means mostly below about 14%; further: read at 38.3 µM for the half of the compounds with a filed dose; 0% is about no effect
# TbPYK inhibitor: qHTS of Trypanosoma Brucei Inhibitors. actives 0.12% (n = 410,000). Potency, µM (top dose mostly 76.8 µM), inactives show top-dose activity, negative = inhibition, actives largely listed as inhibitors. AID 624173, 2012. TbPYK enzyme, Kinase-Glo Plus ATP luminescence, 45 min; further: potency means the concentration at half of the fitted maximal effect; on the % scale 0 is the no-effect control and ±100 the full control effect; nearly all actives have a fitted effect of over 50% in size
#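 Quantitative HTS: titrated library compounds versus trypanosomal pyruvate kinase in TEA buffer (pH 7.2) containing KCl, MgCl2, BSA and Tween-20. Reactions were initiated with ADP, 130 uM final. Kinase-Glo Plus luminescence was read after 45 min at RT.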
# RE007 growth inh: qHTS Assay for Inhibitors of the HIV-1 protein Vpr; S. pombe RE007 Vpr strain, BacTiter-Glo ATP luminescence, 24 h; Potency, µM (titrated, usually from 92.2 µM), for inactives: at the top dose activity change, negative = less growth, usual class: inhibitors; actives 0.21% (n = 360,000); AID 651644, 2012; active means well fitted falling curve with a large enough effect; inconclusive means small, poorly fitted or top-dose-only effect; inactive means no such curve, though single readings can be large or run the other way; further: potency means the concentration at half of the fitted maximal effect; on the % scale 0 is the no-effect control and ±100 the full control effect; nearly all actives have a fitted effect of over 50% in size
#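 Fission yeast strain RE007, carrying one chromosomally integrated HIV-1 vpr copy, was seeded at OD 0.01 in PMG+AL medium with 23 nL pinned compound. After 24 h at 30 °C and 99% humidity, viability was read by BacTiter-Glo luminescence.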
# FBPA Giardia inh: qHTS Assay for Inhibitors of Fructose-1,6-bisphosphate Aldolase from Giardia Lamblia | purified Giardia FBPA | Potency, µM (highest dose often 59.6 µM), for the others: top-dose activity, negative = inhibition, usual class: inhibitors | actives 0.71% (n = 290,000) | A8B2U2; further: potency means the concentration at half of the fitted maximal effect; on the % scale 0 is the no-effect control and ±100 the full control effect; nearly all actives have a fitted effect of over 55% in size
#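 Giardia FBPA (40 nM reagent) was preincubated 10 min at RT with compound (up to 57.5 uM final), then substrate plus GAPDH/TPI/NAD/arsenate coupling system with diaphorase/resazurin was added; resorufin fluorescence (525/598 nm) was read after 20 min.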
# LmPK inhibitor: qHTS Assay for Inhibitors of Leishmania Mexicana Pyruvate Kinase (LmPK) | Q27686 | purified LmPK, Kinase-Glo ATP luminescence, 1 h | Potency, µM (titrated, usually from 57.5 µM), inactives show at the highest dose activity change, negative = inhibition, most hits filed as inhibitors | actives 0.37% (n = 290,000) | AID 1721, 2009; further: potency means the concentration at half of the fitted maximal effect; on the % scale 0 is the no-effect control and ±100 the full control effect
# Target sequence (Q27686 whole entry, looked up): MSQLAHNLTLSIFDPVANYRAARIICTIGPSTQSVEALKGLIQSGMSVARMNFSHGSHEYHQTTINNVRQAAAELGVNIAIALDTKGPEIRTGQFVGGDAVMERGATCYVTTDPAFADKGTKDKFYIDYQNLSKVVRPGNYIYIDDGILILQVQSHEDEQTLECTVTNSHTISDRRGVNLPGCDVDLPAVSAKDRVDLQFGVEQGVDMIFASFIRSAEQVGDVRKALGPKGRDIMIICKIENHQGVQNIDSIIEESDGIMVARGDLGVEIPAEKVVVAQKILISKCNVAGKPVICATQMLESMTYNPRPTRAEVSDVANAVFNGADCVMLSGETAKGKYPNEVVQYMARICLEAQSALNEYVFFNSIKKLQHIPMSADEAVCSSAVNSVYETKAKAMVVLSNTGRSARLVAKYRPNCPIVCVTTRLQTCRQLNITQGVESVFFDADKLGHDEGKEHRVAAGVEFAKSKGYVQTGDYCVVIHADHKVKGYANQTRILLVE
#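 In 50 mM imidazole pH 7.2 with 7 mM MgCl2, LmPK (0.1 nM) turned over PEP (0.5 mM) and ADP (0.1 mM) for 1 h at room temperature. Luciferase read-out of ATP.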
# An asterisk follows results filed as active; ? = inconclusive; nt = no result shown. Unless noted, the call rests on the fitted dose curve; in most records, active means well fitted curve in the direction sought with a large enough effect; inconclusive means small, poorly fitted or top-dose-only effect, or another doubt; inactive means no such curve, though single readings can be large; an effect the other way counts as inactive or inconclusive.
SMILES,Shiga toxin inh,Cycloheximide cs,TbPYK inhibitor,RE007 growth inh,FBPA Giardia inh,LmPK inhibitor
CCC/C(=N/NC(=O)c1cccc(Cl)c1)c1ccccc1,80*,59*,-11%,-9%,2%,3%
COc1cc(/C=C/c2nc(C#N)c(N3CCN(C)CC3)o2)cc(OC)c1OC,nt,nt,1%,nt,nt,nt
CCc1nc(Nc2ccccc2F)c2oc3ccccc3c2n1,24,8,3%,-13%,-24%,-1%
CC1(C)Cc2c(sc(NC(=O)c3ccc(Br)o3)c2C#N)CO1,71*,45*,-8%,-9%,-10%,-2%
O=C(CSc1nnc(-c2ccc(F)cc2)c2ccccc12)Nc1ccccc1,12,22*,-2%,8%,3%,3%
CCOc1ccc2nc(NC(=O)CN3CCN(C)CC3)sc2c1,50,27*,-11%,-1%,-3%,-2%
N#C/C(=N\Nc1ccc(Cl)c(Cl)c1)C(=O)C1CC1,65,35*,-18%,?,4%,6%
COc1ccc(S(=O)(=O)N(CC(=O)Nc2ccc(F)c(Cl)c2)c2ccc(C)cc2)cc1OC,nt,nt,-1%,nt,nt,nt
COc1ccc2oc(=O)c(C(=O)NC3CCCCCC3)cc2c1,nt,23*,11%,-18%,-1%,4%
CC(=O)c1ccc(NC(=O)C(C)OC(=O)c2ccc3c(c2)nc(C)n3-c2ccccc2)cc1 (configuration not stated),45*,29*,1%,5%,19%,-2%
O=CN(/C=C1\Sc2ccccc2C1=O)Cc1ccccc1,67*,40*,6%,-17%,-3%,13%
Cc1ccc(C)c(OCc2cc(C(=O)NC3CCOC(C)(C)C3)no2)c1 (configuration not stated),85*,56*,3%,1%,-4%,4%
O=S(=O)(Nc1ccc(-c2ccc(N3CCCC3)nn2)cc1)c1cc(F)ccc1F,nt,nt,1%,nt,nt,nt
CCCCN1CCC[C@H]1CNC(=O)c1cc(C#N)c2ccccc2c1OC,-8,7,nt,nt,-6%,nt
COc1ccc(NC(=O)CCc2c(C)nn(-c3ccc(N4CCCC4)nn3)c2C)cc1Cl,nt,nt,-2%,nt,nt,nt
COc1ccc(C2N3CC4(C)CN2CC(c2ccccc2)(C3)C4=O)cc1 (configuration not stated),nt,nt,0%,nt,nt,nt
O=Cc1cccn1Cc1ccccc1[N+](=O)[O-],13,33*,0%,-15%,1%,-1%
COC(=O)c1nc(NC(=S)NC(=O)c2cccs2)sc1C,51*,23*,-2%,-8%,nt,-5%
CC(O)c1cccc(NC(=O)CCC(=O)O)c1 (configuration not stated),-15,-3,-3%,-2%,0%,-1%
Cc1ccc(OCCOc2cccc(C=C3C(=O)NC(=O)NC3=O)c2)c(C)c1,110*,110*,-15%,-11%,0%,6%
Cc1ccccc1NC(=O)/C(C#N)=C/c1ccsc1,37*,25*,7%,-28%,3%,1%
Nc1nc(SCc2ccc(F)cc2)ns1,69*,40*,-6%,9%,-5%,-4%
COc1ccc(CC(=O)n2[nH]c(=O)ccc2=O)cc1OC,41*,15,7.1µM*,6%,?,-3%
Oc1oc(-c2cccc3ccccc23)nc1/C=N/c1nccs1,19,2,-12%,8%,-2%,3%
CN1C=CC(=C2C(=O)c3ccccc3C2=O)C=C1,88,38*,nt,nt,-3%,2%
Cc1cccc(-c2nc3scc(CCNC(=O)c4ccccc4Cl)n3n2)c1,nt,nt,0%,nt,nt,nt
